# Assay results from ChEMBL document CHEMBL1961873, “Compounds: GSK PKIS; Assays: Nanosyn kinase panel” (2012).
# Experiments:
# [1] = target: Sphingosine kinase 1 (Homo sapiens) (UniProt Q9NYA1); conditions: at 1 µM;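 also: mean SPHK1 inhibition value reported from the GSK PKIS kinase panel screen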
# [2] = target: T1, Sphingosine kinase 2 (Homo sapiens) (UniProt Q9NRA0); conditions: at 0.1 µM
# T1 sequence (whole entry): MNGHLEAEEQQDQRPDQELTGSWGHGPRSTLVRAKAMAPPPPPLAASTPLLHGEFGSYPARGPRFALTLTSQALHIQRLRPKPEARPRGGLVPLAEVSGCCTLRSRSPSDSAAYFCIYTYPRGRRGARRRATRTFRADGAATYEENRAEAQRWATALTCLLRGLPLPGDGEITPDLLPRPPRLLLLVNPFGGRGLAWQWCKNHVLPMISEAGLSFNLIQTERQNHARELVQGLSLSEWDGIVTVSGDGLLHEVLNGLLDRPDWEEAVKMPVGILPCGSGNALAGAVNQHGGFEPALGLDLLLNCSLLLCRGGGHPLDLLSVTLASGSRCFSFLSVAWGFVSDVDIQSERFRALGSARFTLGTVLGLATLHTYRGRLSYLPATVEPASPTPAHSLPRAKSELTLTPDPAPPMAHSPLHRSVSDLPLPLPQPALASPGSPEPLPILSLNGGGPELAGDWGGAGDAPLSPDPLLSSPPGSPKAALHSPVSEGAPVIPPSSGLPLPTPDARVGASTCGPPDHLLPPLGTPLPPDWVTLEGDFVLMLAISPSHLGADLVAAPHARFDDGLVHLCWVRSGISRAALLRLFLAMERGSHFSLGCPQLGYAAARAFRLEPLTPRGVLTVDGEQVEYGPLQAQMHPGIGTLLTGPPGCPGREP
# [3] = target: T1, Sphingosine kinase 2 (Homo sapiens); conditions: at 1 µM
# [4] = target: Casein kinase II subunit alpha (Homo sapiens) (UniProt P68400); conditions: at 0.1 µM
# [5] = target: Casein kinase II subunit alpha (Homo sapiens) (UniProt P68400); conditions: at 1 µM
# [6] = target: T2, Inhibitor of nuclear factor kappa-B kinase subunit alpha (Homo sapiens) (UniProt O15111); conditions: at 0.1 µM
# T2 sequence (whole entry): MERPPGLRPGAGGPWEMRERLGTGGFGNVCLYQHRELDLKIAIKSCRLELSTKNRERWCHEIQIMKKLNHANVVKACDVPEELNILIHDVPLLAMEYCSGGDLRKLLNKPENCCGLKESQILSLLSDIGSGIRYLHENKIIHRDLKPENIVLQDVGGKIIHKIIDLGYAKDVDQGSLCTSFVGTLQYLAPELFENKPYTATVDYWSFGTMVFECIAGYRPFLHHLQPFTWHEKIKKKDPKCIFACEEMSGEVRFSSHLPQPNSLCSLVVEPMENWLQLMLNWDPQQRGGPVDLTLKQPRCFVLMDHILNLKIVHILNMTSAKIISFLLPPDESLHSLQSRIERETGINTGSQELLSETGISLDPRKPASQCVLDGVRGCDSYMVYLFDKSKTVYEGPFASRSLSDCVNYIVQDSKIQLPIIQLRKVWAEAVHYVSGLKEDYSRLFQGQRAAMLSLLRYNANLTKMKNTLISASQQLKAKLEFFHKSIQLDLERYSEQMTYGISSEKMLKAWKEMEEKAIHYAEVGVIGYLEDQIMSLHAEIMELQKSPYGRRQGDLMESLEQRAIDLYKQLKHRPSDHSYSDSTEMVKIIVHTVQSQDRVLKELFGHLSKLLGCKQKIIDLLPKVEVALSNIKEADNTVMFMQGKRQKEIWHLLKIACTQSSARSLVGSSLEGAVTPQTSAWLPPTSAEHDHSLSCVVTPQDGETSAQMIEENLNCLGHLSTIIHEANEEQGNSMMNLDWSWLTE
# [7] = target: T2, Inhibitor of nuclear factor kappa-B kinase subunit alpha (Homo sapiens); conditions: at 1 µM
# [8] = target: T3, Inhibitor of nuclear factor kappa-B kinase subunit beta (Homo sapiens) (UniProt O14920); conditions: at 0.1 µM
# T3 sequence (whole entry): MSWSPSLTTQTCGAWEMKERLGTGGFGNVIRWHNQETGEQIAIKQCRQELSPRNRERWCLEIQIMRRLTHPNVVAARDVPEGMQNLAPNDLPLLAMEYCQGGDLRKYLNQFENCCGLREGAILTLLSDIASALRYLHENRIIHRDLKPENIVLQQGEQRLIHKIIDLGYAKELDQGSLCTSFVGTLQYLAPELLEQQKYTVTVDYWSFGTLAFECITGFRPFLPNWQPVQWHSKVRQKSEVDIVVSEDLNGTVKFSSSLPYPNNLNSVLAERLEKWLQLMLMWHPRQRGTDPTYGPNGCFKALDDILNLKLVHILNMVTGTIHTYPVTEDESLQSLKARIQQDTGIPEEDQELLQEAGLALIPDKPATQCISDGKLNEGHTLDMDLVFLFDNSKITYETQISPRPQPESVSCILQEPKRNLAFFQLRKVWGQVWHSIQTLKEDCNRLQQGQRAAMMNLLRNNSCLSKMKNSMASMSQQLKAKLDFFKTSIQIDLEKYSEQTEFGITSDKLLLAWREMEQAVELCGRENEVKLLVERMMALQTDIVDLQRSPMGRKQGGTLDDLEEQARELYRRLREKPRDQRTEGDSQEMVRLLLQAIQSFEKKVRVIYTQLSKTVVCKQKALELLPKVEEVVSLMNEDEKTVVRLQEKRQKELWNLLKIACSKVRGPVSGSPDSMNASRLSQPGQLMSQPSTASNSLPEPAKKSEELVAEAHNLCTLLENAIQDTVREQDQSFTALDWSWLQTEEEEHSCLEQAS
# [9] = target: T3, Inhibitor of nuclear factor kappa-B kinase subunit beta (Homo sapiens); conditions: at 1 µM
# [10] = target: T4, Inhibitor of nuclear factor kappa-B kinase subunit epsilon (Homo sapiens) (UniProt Q14164); conditions: at 0.1 µM
# T4 sequence (whole entry): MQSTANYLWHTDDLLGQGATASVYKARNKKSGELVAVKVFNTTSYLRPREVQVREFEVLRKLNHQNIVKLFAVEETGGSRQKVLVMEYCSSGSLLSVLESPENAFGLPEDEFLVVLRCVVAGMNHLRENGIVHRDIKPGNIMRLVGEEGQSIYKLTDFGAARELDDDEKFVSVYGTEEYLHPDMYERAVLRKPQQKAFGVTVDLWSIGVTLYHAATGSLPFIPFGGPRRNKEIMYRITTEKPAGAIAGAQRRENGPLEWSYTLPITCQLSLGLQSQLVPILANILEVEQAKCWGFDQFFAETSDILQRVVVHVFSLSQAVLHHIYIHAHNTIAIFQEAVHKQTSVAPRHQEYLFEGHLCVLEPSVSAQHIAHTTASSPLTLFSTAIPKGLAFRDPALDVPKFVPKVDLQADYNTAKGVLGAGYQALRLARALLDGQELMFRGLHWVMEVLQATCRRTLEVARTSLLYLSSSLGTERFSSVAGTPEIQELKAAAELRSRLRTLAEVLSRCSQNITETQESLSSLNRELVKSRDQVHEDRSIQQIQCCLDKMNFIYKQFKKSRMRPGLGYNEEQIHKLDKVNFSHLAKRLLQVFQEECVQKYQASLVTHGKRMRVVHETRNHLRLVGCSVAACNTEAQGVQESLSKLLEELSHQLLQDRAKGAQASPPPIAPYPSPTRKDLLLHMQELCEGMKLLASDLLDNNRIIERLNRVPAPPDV
# [11] = target: T4, Inhibitor of nuclear factor kappa-B kinase subunit epsilon (Homo sapiens); conditions: at 1 µM
# [12] = target: T5, Serine/threonine-protein kinase Nek1 (Homo sapiens) (UniProt Q96PY6); conditions: at 0.1 µM
# T5 sequence (whole entry): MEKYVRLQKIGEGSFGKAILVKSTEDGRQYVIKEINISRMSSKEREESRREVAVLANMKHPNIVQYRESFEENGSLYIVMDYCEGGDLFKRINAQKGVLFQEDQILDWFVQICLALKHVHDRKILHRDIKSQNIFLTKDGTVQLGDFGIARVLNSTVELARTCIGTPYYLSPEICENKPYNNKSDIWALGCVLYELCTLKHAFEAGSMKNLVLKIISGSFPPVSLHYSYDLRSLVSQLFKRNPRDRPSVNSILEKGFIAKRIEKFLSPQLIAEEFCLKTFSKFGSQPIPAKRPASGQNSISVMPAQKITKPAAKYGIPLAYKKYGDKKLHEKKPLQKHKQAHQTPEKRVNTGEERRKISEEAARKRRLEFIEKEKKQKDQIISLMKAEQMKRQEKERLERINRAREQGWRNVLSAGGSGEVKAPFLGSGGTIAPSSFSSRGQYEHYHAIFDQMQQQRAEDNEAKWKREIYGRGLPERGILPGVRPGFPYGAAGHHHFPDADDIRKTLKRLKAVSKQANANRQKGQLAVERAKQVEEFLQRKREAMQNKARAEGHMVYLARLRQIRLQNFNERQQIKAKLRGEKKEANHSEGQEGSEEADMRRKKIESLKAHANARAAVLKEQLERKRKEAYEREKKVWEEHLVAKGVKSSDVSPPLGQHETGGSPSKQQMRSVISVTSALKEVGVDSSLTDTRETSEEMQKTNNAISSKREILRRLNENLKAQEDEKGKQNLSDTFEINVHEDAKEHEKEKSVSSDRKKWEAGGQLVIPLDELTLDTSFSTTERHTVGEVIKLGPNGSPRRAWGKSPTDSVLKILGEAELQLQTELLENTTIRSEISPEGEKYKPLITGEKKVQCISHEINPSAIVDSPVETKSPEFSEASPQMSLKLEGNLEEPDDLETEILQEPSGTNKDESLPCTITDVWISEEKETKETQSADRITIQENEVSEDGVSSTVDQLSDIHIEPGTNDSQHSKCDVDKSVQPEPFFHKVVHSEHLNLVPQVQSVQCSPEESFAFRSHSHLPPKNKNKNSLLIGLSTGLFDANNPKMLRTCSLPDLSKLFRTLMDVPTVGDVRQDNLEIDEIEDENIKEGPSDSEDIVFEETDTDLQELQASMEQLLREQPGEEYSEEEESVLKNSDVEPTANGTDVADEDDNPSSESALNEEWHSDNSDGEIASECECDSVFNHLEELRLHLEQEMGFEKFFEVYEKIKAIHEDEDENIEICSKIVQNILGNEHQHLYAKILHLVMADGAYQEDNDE
# [13] = target: T5, Serine/threonine-protein kinase Nek1 (Homo sapiens); conditions: at 1 µM
# [14] = target: T6, Serine/threonine-protein kinase Nek2 (Homo sapiens) (UniProt P51955); conditions: at 0.1 µM
# T6 sequence (whole entry): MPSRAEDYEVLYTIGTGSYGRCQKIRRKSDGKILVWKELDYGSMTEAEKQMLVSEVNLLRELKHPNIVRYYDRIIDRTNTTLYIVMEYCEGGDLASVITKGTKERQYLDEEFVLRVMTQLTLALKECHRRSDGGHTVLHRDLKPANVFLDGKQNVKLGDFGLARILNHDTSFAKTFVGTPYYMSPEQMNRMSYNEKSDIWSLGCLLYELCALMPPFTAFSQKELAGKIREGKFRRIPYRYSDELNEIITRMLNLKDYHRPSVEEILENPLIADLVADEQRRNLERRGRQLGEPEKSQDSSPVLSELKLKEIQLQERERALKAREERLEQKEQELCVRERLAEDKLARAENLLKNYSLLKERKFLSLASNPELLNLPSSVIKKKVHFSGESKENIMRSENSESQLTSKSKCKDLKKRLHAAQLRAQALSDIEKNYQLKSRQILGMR
# [15] = target: T6, Serine/threonine-protein kinase Nek2 (Homo sapiens); conditions: at 1 µM
# [16] = target: Serine/threonine-protein kinase Nek6 (Homo sapiens) (UniProt Q9HC98); conditions: at 0.1 µM
# [17] = target: Serine/threonine-protein kinase Nek6 (Homo sapiens) (UniProt Q9HC98); conditions: at 1 µM
# [18] = target: Serine/threonine-protein kinase Nek7 (Homo sapiens) (UniProt Q8TDX7); conditions: at 0.1 µM
# [19] = target: Serine/threonine-protein kinase Nek7 (Homo sapiens) (UniProt Q8TDX7); conditions: at 1 µM
# [20] = target: T7, Serine/threonine-protein kinase Nek9 (Homo sapiens) (UniProt Q8TD19); conditions: at 0.1 µM;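 also: reported value is the mean percent inhibition of NEK9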
# T7 sequence (whole entry): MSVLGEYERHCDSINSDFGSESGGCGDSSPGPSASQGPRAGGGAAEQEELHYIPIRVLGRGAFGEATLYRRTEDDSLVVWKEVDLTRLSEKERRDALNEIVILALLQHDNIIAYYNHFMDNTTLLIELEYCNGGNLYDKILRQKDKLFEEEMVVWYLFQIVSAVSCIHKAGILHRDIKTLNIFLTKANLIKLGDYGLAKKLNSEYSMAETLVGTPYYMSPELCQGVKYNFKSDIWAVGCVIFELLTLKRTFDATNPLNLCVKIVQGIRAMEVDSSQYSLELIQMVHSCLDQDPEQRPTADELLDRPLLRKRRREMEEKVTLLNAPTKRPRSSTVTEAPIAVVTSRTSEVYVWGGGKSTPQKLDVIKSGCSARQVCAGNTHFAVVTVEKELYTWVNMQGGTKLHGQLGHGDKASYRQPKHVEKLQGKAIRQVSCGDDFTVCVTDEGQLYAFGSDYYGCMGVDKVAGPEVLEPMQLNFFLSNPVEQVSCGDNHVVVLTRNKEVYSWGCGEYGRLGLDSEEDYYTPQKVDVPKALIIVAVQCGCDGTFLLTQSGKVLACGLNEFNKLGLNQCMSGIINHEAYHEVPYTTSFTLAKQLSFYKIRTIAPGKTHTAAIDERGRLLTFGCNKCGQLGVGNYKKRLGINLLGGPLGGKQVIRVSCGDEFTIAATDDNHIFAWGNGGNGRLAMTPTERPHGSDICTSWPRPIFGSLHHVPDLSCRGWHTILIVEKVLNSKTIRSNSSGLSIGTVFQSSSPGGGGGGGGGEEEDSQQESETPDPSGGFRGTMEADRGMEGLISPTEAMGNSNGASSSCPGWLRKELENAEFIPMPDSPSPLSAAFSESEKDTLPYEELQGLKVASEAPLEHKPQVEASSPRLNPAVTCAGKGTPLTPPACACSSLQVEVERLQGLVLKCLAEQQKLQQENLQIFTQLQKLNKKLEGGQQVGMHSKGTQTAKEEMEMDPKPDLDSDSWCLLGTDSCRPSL
# Casein kinase II subunit alpha (Homo sapiens), sequence (P68400 whole entry, looked up): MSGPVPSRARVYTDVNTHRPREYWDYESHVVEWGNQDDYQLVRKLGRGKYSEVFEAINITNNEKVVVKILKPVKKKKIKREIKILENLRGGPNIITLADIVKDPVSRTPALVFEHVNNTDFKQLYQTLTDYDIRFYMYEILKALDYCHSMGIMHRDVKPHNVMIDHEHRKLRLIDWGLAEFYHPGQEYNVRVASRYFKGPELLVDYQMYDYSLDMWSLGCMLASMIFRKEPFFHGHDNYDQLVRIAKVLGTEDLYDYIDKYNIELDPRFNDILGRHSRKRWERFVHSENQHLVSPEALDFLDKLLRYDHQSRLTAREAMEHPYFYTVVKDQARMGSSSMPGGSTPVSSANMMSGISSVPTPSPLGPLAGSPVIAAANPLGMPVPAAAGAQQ
# Serine/threonine-protein kinase Nek6 (Homo sapiens), sequence (Q9HC98 whole entry): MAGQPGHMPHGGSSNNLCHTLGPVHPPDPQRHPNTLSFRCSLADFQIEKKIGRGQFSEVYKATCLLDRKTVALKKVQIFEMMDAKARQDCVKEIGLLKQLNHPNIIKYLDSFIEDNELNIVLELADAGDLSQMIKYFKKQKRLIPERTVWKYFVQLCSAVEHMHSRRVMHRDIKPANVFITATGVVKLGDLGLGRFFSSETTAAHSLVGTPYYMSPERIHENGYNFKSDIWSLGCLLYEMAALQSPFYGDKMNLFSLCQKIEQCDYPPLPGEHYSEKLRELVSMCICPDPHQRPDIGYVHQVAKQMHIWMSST
# Serine/threonine-protein kinase Nek7 (Homo sapiens), sequence (Q8TDX7 whole entry, looked up): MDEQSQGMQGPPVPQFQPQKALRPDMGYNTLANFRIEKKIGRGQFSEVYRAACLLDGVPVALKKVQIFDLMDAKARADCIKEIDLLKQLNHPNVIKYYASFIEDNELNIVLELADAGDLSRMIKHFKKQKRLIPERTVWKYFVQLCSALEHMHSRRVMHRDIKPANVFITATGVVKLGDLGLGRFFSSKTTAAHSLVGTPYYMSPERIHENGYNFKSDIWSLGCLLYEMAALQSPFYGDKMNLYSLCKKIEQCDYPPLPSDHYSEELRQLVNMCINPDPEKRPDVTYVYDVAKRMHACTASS
# Sphingosine kinase 1 (Homo sapiens), sequence (Q9NYA1 whole entry): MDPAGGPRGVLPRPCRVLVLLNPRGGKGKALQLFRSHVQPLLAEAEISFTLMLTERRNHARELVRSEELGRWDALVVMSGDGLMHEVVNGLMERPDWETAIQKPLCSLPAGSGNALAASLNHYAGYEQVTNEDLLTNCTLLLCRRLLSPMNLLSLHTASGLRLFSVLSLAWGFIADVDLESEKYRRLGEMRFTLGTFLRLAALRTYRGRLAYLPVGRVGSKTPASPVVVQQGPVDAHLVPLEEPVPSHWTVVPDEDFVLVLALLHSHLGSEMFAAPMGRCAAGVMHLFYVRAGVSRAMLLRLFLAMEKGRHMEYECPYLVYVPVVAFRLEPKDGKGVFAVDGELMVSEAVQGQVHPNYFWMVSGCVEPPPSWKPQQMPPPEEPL
smiles,measurement,setting,value
COc1cc2c(cc1Nc1nc(N3CCc4ccccc43)c3cc[nH]c3n1)N(C(=O)CN(C)C)CC2,inhibition,[1],-1.12%
same,inhibition,[2],-0.36%
same,inhibition,[3],0.81%
same,inhibition,[4],0.13%
same,inhibition,[5],-9.3%
same,inhibition,[6],2.9%
same,inhibition,[7],0.37%
same,inhibition,[8],4.25%
same,inhibition,[9],-1.42%
same,inhibition,[10],0.88%
same,inhibition,[11],-0.46%
same,inhibition,[12],1.31%
same,inhibition,[13],1%
same,inhibition,[14],2.74%
same,inhibition,[15],3.53%
same,inhibition,[16],0.8%
same,inhibition,[17],-0.68%
same,inhibition,[18],3.4%
same,inhibition,[19],3.29%
same,inhibition,[20],4.32%
